Source: PubChem BioAssay (Broad Institute)
Rows were chosen to be rich in hits. Some 3% of all compounds tested hit in one or more screens of this group.
MITF act: MITF TRPM1 promoter activation in melanoma cells. SK-MEL-5 TRPM1-promoter luciferase, 24 h; % of positive control, neutral wells = 0. activation, % at 12.5 µM. 0.75% of 300,000 active. AID 588334;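 active = mean activation of at least 80% with every replicate also reaching 80%; inconclusive = mean reaches 80% but some replicate falls short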;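 note: 0% = neutral control wells and 100% = parthenolide positive control wells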
Wnt bcat act: Wnt/beta-catenin pathway activation; activation, % at 9.35 µM; 1.2% of 300,000 active; Wnt/beta-catenin reporter cell assay, activator, plate reader; in the data active = activation above about 30%, passing the limit was not always enough; inconclusive = no clear call, values can overlap the other calls;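 note: 0% = neutral control wells and 100% = positive control wells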
PfHsp90 yeast 2: inhibits growth of yeast expressing Plasmodium falciparum Hsp90. S. cerevisiae expressing PfHsp90, BacTiter-Glo ATP, 48 h; yeast lacking PDR1 and PDR3 efflux regulators. inhibition, % at 9.4 µM. 0.32% of 310,000 active;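 active = every replicate shows inhibition above about 80%, whatever the replicate mean, limit read from the data; inconclusive = mean inhibition reaches the set limit but some replicate falls short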;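 note: 0% = DMSO neutral controls and 100% = 20 µM radicicol positive controls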
Vif inh: blocks HIV Vif function; inhibition, % at 7.49 µM; 0.35% of 340,000 active; HEK293T cells, Vif self-association by quenched fluorescence, imaging, 24 h; in the data active = inhibition above about 50%, passing the limit was not always enough; inconclusive = no clear call, values can overlap the other calls; inactive = below about 31%
N-glyco inh: N-linked glycosylation inhibition; 0.23% of 360,000 active; D54 ERlucT glycosylation luciferase reporter, 24 h; percent of 100 nM tunicamycin response; reporter increase, % at 12.5 µM;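 active = mean luciferase reporter signal, scaled so untreated is 0 and the glycosylation-blocking control 100, at or above a set limit in every replicate; inconclusive = mean reaches the limit but not every replicate does; inactive = mean below the limit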;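 note: luciferase carries N-glycosylation sites so blocking glycosylation raises the light; 0% = median of neutral control wells and 100% = median of 100 nM tunicamycin wells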
esBAF inh: inhibitors of esBAF chromatin remodeling in mouse ES cells. reporter increase, % at 12.5 µM. Bmi1-luciferase knock-in reporter, 24 h; 100% = twice the neutral-well signal. 2% of 350,000 active; in the data active = activation above about 40%; inconclusive = no clear call, values can overlap the other calls;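 note: 0% = median of the plate's neutral control wells and 100% = double that signal; a rise in the Bmi1 reporter signal indicates esBAF inhibition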
* = called active by the depositor; ? = inconclusive; · = no result shown; + = active, no number.

SMILES	MITF act	Wnt bcat act	PfHsp90 yeast 2	Vif inh	N-glyco inh	esBAF inh
Cc1ccccc1N1C(=O)C2C3C=CC(CC3)C2C1=O (stereo not given)	·	-1	-36	-3	-3	-4
CC(C)NC(=O)Nc1ccc2c(c1)C(=O)N([C@H](C)CO)C[C@H](C)[C@@H](CN(C)Cc1ccccc1)OCCCC[C@@H](C)O2	·	·	·	·	·	-6
O=C(/C=C/NNC(=O)c1ccc(Cl)cc1)c1ccccc1	-15	0	-27	14	-1	·
O=C(c1ccc(N2CCCS2(=O)=O)cc1)N1CCN(c2ccccc2)CC1	5	1	0	7	-1	6
CC1CC(=O)Nc2ccccc2N1C(=O)Nc1ccc(F)cc1 (stereo not given)	·	39*	0	2	-1	·
CCn1c(C)cc(C(=O)CSc2nnnn2C2CCCC2)c1C	105*	3	-51	1	-13	-11
c1cncc(Nc2nc(-c3cccs3)cs2)c1	52	16	·	-12	0	69*
O=C1S/C(=C/c2ccc(N3CCOCC3)o2)C(=O)N1Cc1c(F)cccc1Cl	·	·	95*	+	-4	-8
Cc1nc(C)n(CC(=O)N2CCCC(C(=O)c3ccc(C(F)(F)F)cc3)C2)n1 (stereo not given)	14	4	-8	96*	1	·
COC(=O)c1ccc(NC(=O)c2cn(-c3cccc(C)n3)cn2)cc1	21	1	10	2	1	6
COc1ccc(-c2coc3cc(O)cc(O)c3c2=O)cc1	97*	55*	17	2	-5	46*
COc1ccc(CCNC2CC(=O)N(CCc3ccccc3)C2=O)cc1OC (stereo not given)	4	42*	13	5	1	6
O=C(CC1SC(=O)N(c2ccccc2)C1=O)Nc1ccccc1 (stereo not given)	-2	·	-3	-3	4	·
Nc1nnc(SCC(=O)Nc2cc(C(F)(F)F)ccc2N2CCOCC2)s1	1	·	-15	-9	2	-10
CCOc1cc(-c2ccccc2)nc(N)n1	24	·	-24	·	1	47*
Fc1ccc(-c2ccc(Nc3cccc(F)c3)nn2)cc1	69	6	-10	-8	-2	52*
COc1ccc(/C=C2\SC(=S)N(NS(=O)(=O)c3ccc(C)cc3)C2=O)c(OC)c1	-2	0	-25	-11	2	5
C=CCn1c(SCC(=O)NCC)nnc1-c1cc2c(s1)CCC(CC)C2 (stereo not given)	38	-3	-9	-12	-3	46*
O=C(O)Cc1sc(Nc2ccccc2)nc1-c1cccs1	20	35*	-9	?	1	·
O=C(NC(=S)Nc1ccccc1F)c1ccc(Br)o1	34	0	9	-9	0	49*
COc1ccc(C(=O)N2CCN(c3ccccc3)CC2)cc1S(=O)(=O)N1CCOCC1	10	0	10	2	1	6
Cn1c(CN2CCOCC2)nnc1SCC(=O)Nc1cccc(C(F)(F)F)c1	15	-3	20	?	0	-4
Cc1n[nH]c(=O)nc1NCc1ccco1	-2	·	5	-6	0	-5
COc1ccc(C(=O)/C=C/c2ccccc2OC)c(OC(=O)c2ccc([N+](=O)[O-])cc2)c1	13	38*	-6	26	9	·
NNC(=O)CNC(=O)c1ccccc1F	6	-4	-9	2	-1	-1
SMILES	MITF act	Wnt bcat act	PfHsp90 yeast 2	Vif inh	N-glyco inh	esBAF inh
Cc1ccc(/C=C/C(=O)c2ccc(O)cc2)cc1	73	0	6	10	-5	·
COC(=O)C1C(=O)c2c([nH]c(C(=O)OC3CCCC3C)c2C)CC1C (stereo not given)	99*	26	-20	-7	-6	74*
CC(=O)Nc1ccc(NC(=S)NC(=O)/C=C/c2ccco2)cc1	·	3	-59	2	1	-2
Cc1ncc([N+](=O)[O-])n1CCOC(=O)Nc1ccc([N+](=O)[O-])cc1	3	-2	7	3	3	·
Cc1cc(C)n(-c2cc(C(C)(C)C)nc3c(-c4ccccc4)cnn23)n1	121*	56*	-58	-6	-11	·
CCOc1ccc2nc(N3CCCCCC3)sc2c1	64	21	-29	-1	-15	3
CCCC#Cc1ccc([C@@H]2[C@@H](C#N)N(C(=O)C3CC3)[C@@H]2CO)cc1	·	·	·	·	·	0
Cc1n[nH]c(=O)nc1Nc1ccc(O)cc1	3	1	-1	66*	1	-3
Cc1ccc(/C=N/Nc2ncnc3nc[nH]c23)cc1	74	47*	17	8	-4	0
CCCN1C(=O)/C(=C\C=C2\N(CC)c3ccccc3C2(C)C)SC1=S	5	-4	13	167*	0	-9
N/C(CS(=O)(=O)c1ccccn1)=N\OC(=O)c1ccc(Cl)cc1	·	10	0	7	1	·
CC(C)(C)C(=O)[C@H]1[C@H](c2ccccc2)[C@@]2(N=C(c3ccccc3)OC2=O)C2c3ccccc3C=NN21 (stereo not given in full)	·	12	-17	13	-1	47*
Cc1cc(Br)ccc1OCc1nnc(-c2ccccc2)o1	·	25	·	6	-1	·
O=C(C[C@@H]1C[C@H]2c3cc(NC(=O)C4CCC4)ccc3O[C@H]2[C@@H](CO)O1)NCC(F)(F)F	·	·	·	·	·	-4
O=C(CSc1nc2ccccc2[nH]1)c1c[nH]c2ccccc12	25	20	1	-2	2	28
CC(C)CN1C(=O)C(=O)N(CC(=O)c2ccc3c(c2)OCO3)C1=O	19	-1	-4	147*	2	14
Cc1cccnc1NC(=S)Nc1ncccc1C	101*	28	5	·	-6	38
COc1ccc(C(=O)C2CCCN(C(=O)Cn3nc(C)nc3C)C2)cc1F (stereo not given)	·	-3	·	·	1	-4
CC(/C=N/NC(=O)c1sc(N)nc1C)=C\c1ccccc1	120*	?	2	5	2	·
COc1ccc(-c2nnc(SCc3ccccc3)n2N)cc1	88*	23	·	-3	8	·
O=C(Nc1ccc2c(c1)OCO2)Nc1cnccn1	54	·	-13	·	5	?
COc1ccc(OCc2nnc(SCC(=O)Nc3ccc(C)cc3)o2)cc1	0	6	-8	5	2	-4
O=c1oc2c(O)cccc2cc1-c1nc2ccccc2[nH]1	45	36*	2	19	-9	0
OC1c2cc(Br)ccc2N=C2CCCCCN21 (stereo not given)	·	-3	·	-10	0	44*
C=C(C)CNC(=O)c1ccc2nc(Cc3ccc(OC)cc3)oc2c1	·	17	0	19	-4	66*
